Out of some 340,000 compounds screened, about 3,300 (0.97%) were called active.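 How the source made its calls: active means mean activation above about 17%, with every replicate also reaching it (limit read from the data, passing the limit was not always enough); inconclusive means only one of the two conditions met; inactive means the rest.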 Only a selection was taken, and actives are over-represented in it overall.

Results on 87 compounds are retold here after PubChem BioAssay AID493131 (Broad Institute, 2011).

Chain of Protein FosB (Mus musculus) (P13346 whole entry, looked up): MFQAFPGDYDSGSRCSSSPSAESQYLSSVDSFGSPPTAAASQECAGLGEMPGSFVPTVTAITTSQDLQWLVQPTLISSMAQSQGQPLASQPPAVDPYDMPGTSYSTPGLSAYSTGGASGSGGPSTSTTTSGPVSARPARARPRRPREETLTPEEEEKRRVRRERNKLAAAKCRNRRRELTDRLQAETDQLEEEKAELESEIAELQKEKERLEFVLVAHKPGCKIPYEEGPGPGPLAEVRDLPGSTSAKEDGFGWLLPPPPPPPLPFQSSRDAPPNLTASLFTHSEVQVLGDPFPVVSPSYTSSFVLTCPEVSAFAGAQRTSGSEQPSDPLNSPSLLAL

The experiment concerns the target Protein FosB (Mus musculus) (UniProt P13346). Briefly: enhancers of mouse delta FosB DNA binding – biochemical, fluorescence polarization, TAMRA-CDK5 oligo, single point, primary screen (AID 493131).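 Further: fluorescence polarization rise as delta FosB binds a TAMRA Cdk5 AP-1 oligo.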 The note with it: purified delta FosB, at 25 µM, stronger effect = higher value, percent of positive-control signal above neutral wells. A general note: Polarisation of emitted light reports the rotation of a fluorescent probe.
For the compound `Cc1ccc(NNC(=O)c2cccs2)cc1Cl`, the activation is -4.02% (inactive). Take `COC(=O)c1scc(C)c1NC(=O)CSc1ccc(Cl)cc1`: the activation is 35% (active). With `NC(=O)c1cc(S(=O)(=O)N2CCCC2)ccc1OCc1ccc(F)cc1`, the activation is -1.72% (inactive).

Turning to `CCc1cccc(NC(=O)COC(=O)c2cc(=O)c3ccccc3o2)c1`, the activation was -5.91% (inactive). As to `COc1ccc(CCN(C)C(=O)C23CC4CC(CC(Cl)(C4)C2)C3)cc1OC`, the activation is -11.5% (inactive). With `COc1ccc(Nc2nc(NCc3ccco3)nc(N/N=C/c3ccccc3Cl)n2)cc1` the figure was 43% (active); with `Cc1ccc(OCc2cc(C(=O)N(C)CCn3ccnc3C)no2)cc1C`, -7.77% (inactive); with `O=C(CN1C(=O)c2cccc3cccc(c23)C1=O)N1CCCCC1`, 2.41% (inactive). With `CCN(CC)C(=O)C(=O)c1cn(CC(=O)NCc2ccc3c(c2)OCO3)c2ccccc12` the figure was -0.7% (inactive).

With `Cc1cccc(C)c1NC(=S)N(Cc1cccnc1)Cc1ccccc1Cl`, the activation was 2.24% (inactive). With `CCN(CC)c1ccc(S(=O)(=O)N2CCOCC2)cc1NC(=O)CSc1cccc[n+]1[O-]` the figure was 4.76% (inactive); with `COc1ccc(NS(=O)(=O)c2ccc(NC(=O)c3ccc(N(C)S(C)(=O)=O)cc3)cc2)cc1`, 43.3% (active); with `N#Cc1c(/N=C/N2CCCC2)oc(-c2ccccc2)c1-c1ccccc1`, -4.67% (inactive). Take `CCN1CCN(c2cc3nc(C)n(Cc4ccccc4)c(=O)c3cc2NC(=O)c2ccccc2F)CC1`: the activation is 27.5% (active). As to `NC(=O)NC(=O)CSc1nc2cc([N+](=O)[O-])ccc2n1-c1cccc(C(F)(F)F)c1`, the activation was 20.9% (active). Take `Cc1ccc(OCC(=O)Nc2ccccc2C(=O)NC2CC2)cc1`: the activation was -7.85% (inactive).

As for `COc1ccc(CNC(=O)c2ccc3oc(C(C)C)nc3c2)cc1`, the activation was -6.34% (inactive). With `Fc1ccc(-c2ccc(CNCc3ccccn3)o2)cc1Cl` the figure was -10.2% (inactive); with `Clc1ccc(-n2nnnc2-c2cnc(-c3ccccn3)nc2-c2cccs2)cc1`, -8.45% (inactive); with `Cc1cccc(OCC(O)CN2CCN(CCN3C(=O)c4cccc5cccc(c45)C3=O)CC2)c1C` (configuration not stated), 62.2% (active).

For `O=C(NC1CCCCC1)n1c(=O)oc2cc(S(=O)(=O)N3CCCCC3)ccc21`, the activation was 3.88% (inactive).

On to `Cc1ccc2c(c1)C1CN(C)CCC1N2S(=O)(=O)c1ccc(Oc2ccc([N+](=O)[O-])cc2)cc1` (configuration not stated), for which the activation is 60.9% (active). For `O=C(Nc1ccc(C(=O)NCc2ccccc2Cl)cc1)C1=CSCCO1`, the activation was -4.85% (inactive). As for `CC(=NC1CCN(Cc2ccccc2)CC1)c1c(O)[nH]c(=O)[nH]c1=O`, the activation was 6.14% (inactive). Under `COC(=O)c1ccc(C2C(Oc3ccccc3C)C(=O)N2CCc2ccc(OC)c(OC)c2)cc1` (configuration not stated) stands -14.8% (inactive); under `CC(=O)Nc1ccc(NC(=O)COc2ccc(-c3ccccc3)cc2)cc1`, 14.5% (inactive).

As to `Nc1ccc(C(=O)OCC(=O)NC2CCS(=O)(=O)C2)cc1[N+](=O)[O-]` (configuration not stated), the activation is -1.21% (inactive). For the compound `CCN(CC(=O)NCc1ccc(F)cc1)S(=O)(=O)c1ccc(Cl)s1`, the activation was 6.54% (inactive). `Cc1sc2nc(CSCC(=O)NC3CCCCC3)[nH]c(=O)c2c1C`: the activation was -10.1% (inactive). With `O=C(CSCc1ccc([N+](=O)[O-])cc1)Nc1cccc(C(=O)Nc2ccccc2C(=O)O)c1` the figure was -3.8% (inactive); with `CCOc1ccccc1NC(=O)Cn1nnc(C(=O)NCc2cccs2)c1N`, 28.6% (active); with `COc1ccc(C(=O)Nc2cccc(S(C)(=O)=O)c2)cc1`, -0.053% (inactive).

Consider `COc1cc(C2C(C(=O)Nc3ccccc3OC)=C(C)Nc3ncnn32)ccc1O` (configuration not stated), for which the activation was -9.43% (inactive). Under `CN(C)CCN(C(=O)C1=COCCO1)c1nc2ccc(Cl)cc2s1` stands -10.2% (inactive); under `Cn1c(=O)n(C)c2cc(/C=N/NC(=O)c3cccc(Br)c3)ccc21`, 10.7% (inactive). With `CCOC(=O)CNC(=O)CSc1nnc(-c2cccc(OC)c2)n1CC`, the activation was -2.27% (inactive). With `CCOC(=O)N1CCN(S(=O)(=O)c2ccc(-n3cnnn3)cc2)CC1`, the activation is -6.35% (inactive). With `CCn1c(=O)c2cc(C(=O)Nc3cccc(C(C)=O)c3)sc2c2ccccc21` the figure was 73.2% (active). For the compound `COc1cccc(-c2cc3nc4c(c(N5CCC6(CC5)OCCO6)n3n2)CCCC4)c1`, the activation was -1.84% (inactive). Regarding `O=C(/C(=C/c1cccc(Cl)c1)c1nc2ccccc2[nH]1)c1ccccc1`, the activation is 0.879% (inactive).

As to `Cc1ccc2c(c1)C1CN(C)CCC1N2S(=O)(=O)c1cccc(F)c1` (configuration not stated), the activation was 1.55% (inactive). With `O=C(CNS(=O)(=O)c1ccc(Br)s1)NCc1ccc2c(c1)OCO2` the figure was -7.24% (inactive); with `COc1ccc(OC)c(NC(=O)Cn2c(=O)oc3ccccc32)c1`, -3.42% (inactive); with `COC(=O)C1=C(C)N(c2ccc(C)cc2)/C(=C/c2ccc(O)cc2)C1=O`, -7.3% (inactive). Regarding `COc1cc2[nH]c(=O)n(Cc3ccc(C(=O)NC4CCN(Cc5ccccc5)CC4)cc3)c(=O)c2cc1OC`, the activation is 40.7% (active).

`O=C(Cc1csc(Nc2nc(=S)[nH]c3ccccc23)n1)NCCCN1CCN(c2cccc(Cl)c2)CC1`: the activation was 34.1% (active). On to `CN(C)C(=O)CSc1n[nH]c(-c2ccco2)n1`, for which the activation was 7.7% (inactive). In the case of `CCc1nnc(NS(=O)(=O)c2ccc(NC(=S)NC(=O)/C=C/c3cccs3)cc2)s1`, the activation is -19.1% (inactive). With `C=CCn1c(=NC(=O)c2ccc(S(=O)(=O)N3CCCC3)cc2)sc2cc(NC(C)=O)ccc21`, the activation is 50.4% (active). For the compound `COc1ccc(C(CNC(=O)c2ccc(S(=O)(=O)Nc3ccccc3F)cc2)N(C)C)cc1` (configuration not stated), the activation was 1.38% (inactive). Take `COc1ccc(-c2cc3ncccc3cn2)cc1`: the activation was -21.2% (inactive). On to `Cc1ccc(NC(=O)CCC(=O)N2CCC(c3ccccc3)=N2)cc1S(=O)(=O)N1CCCCC1`, for which the activation is 10.2% (inactive). Turning to `COC(=O)C1=C(O)/C(=C/c2ccc(OCC(=O)Nc3ccccc3)cc2)N=C1C`, the activation was 13.8% (inactive). On to `Cc1cccc(C)c1NC(=O)C1(C)c2cccc[n+]2CC(=O)N1Cc1cccs1` (configuration not stated), for which the activation is -6.06% (inactive). Under `CCOc1ccc2nc(N(CCN(C)C)C(=O)c3ccc4ccccc4c3)sc2c1` stands 18.5% (active); under `COc1ccc(NC(=O)c2ccc(C#CC(C)(C)O)cc2)cc1`, -5.48% (inactive); under `CCC(=O)Nc1ccc2nc(C)n(Cc3ccccc3Cl)c(=O)c2c1`, -9.12% (inactive). For `O=C(NNC(=O)c1ccc2ccccc2c1)c1ccc(Cl)cc1`, the activation was 4.76% (inactive). Under `COc1ccc(Cn2c(=S)[nH]c3cc(C(=O)NCCCN4CCOCC4)ccc3c2=O)cc1` stands -7.8% (inactive). Under `Cc1cccc(-n2nc3c(c2NC(=O)c2cc4ccccc4o2)CS(=O)(=O)C3)c1` stands -22.1% (inactive); under `CC(Sc1nnnn1C1CCCCC1)C(=O)O` (configuration not stated), 1.4% (inactive); under `CCOc1cc2ccccc2cc1C(=O)Nc1ccccn1`, -0.935% (inactive).

Consider `Cc1cc(=O)[nH]c2nnnn12`, for which the activation is -4.86% (inactive).

For `O=c1c2ccccc2oc2nc3n(c(=O)c12)CCCS3`, the activation was -28.8% (inactive). With `O=C(COc1ccc(/C=N/NC(=O)c2ccc(O)cc2)cc1)Nc1ccc([N+](=O)[O-])cc1` the figure was -4.3% (inactive); with `COc1ccc(N(CC(=O)N/N=C/c2cccc3c2OCCO3)S(=O)(=O)c2ccc(NC(C)=O)cc2)cc1`, -0.26% (inactive).

On to `O=C(N/N=C/c1cccc(O)c1)c1cc2c(ccc3ccccc32)o1`, for which the activation is 36.7% (active). Under `CSCCC(NC(=O)COc1ccccc1)C(=O)N(C)CC(=O)Nc1ccc(C)cc1` (configuration not stated) stands -10.6% (inactive); under `O=C(COc1coc(CN2CCN(c3ccccc3)CC2)cc1=O)Nc1ccccc1F`, -11.2% (inactive); under `O=C(/C=C/c1ccc(F)cc1)NC(=S)NNC(=O)c1cccnc1`, -8.6% (inactive). With `COC(=O)c1c(C(=O)OC)c(-c2cccc(C)c2)n2c1CS(=O)C2` (configuration not stated) the figure was -2.6% (inactive). With `CN(C)CCN(C(=O)CN1C(=O)c2ccccc2C1=O)c1nc2cc3c(cc2s1)OCCO3`, the activation was 38% (active). Under `Cc1c(C#N)c2ncn(CC#N)c(=O)c2n1-c1ccccc1` stands -7.05% (inactive); under `COc1ccccc1N1CCN(C(=O)c2cc(=O)c3cc(C)cc(C)c3o2)CC1`, -12.4% (inactive). With `O=C(Cc1ccc(Cl)cc1)c1ccccc1` the figure was -2.82% (inactive). Under `O=C(Cc1ccc(Br)cc1)NCCN1CCOCC1` stands 7.04% (inactive). For `CCn1c(/C=C/Nc2ccccc2)[n+](CC)c2ccc(C(=O)OCC(F)(F)F)cc21`, the activation is -11.5% (inactive). Under `COc1ccc(/C=C/C(=O)Nc2ccc(C)cc2)cc1S(=O)(=O)N1CCOCC1` stands -1.41% (inactive); under `CCC(CO)Oc1cc(NC(=O)c2cccc(F)c2)c2ncn(C(C)C)c2c1` (configuration not stated), 7.98% (inactive). Turning to `O=C(CCN1CCc2ccccc2C(O)(c2ccccc2)C1)c1ccc2c(c1)OCCO2` (configuration not stated), the activation was 1.68% (inactive). With `Clc1ccc(C2[C@H]3CN(CC4CCCCC4)[C@H](c4ccccc4)C34CC2(c2cccnc2)C4)cn1` (some centres not stated) the figure was 2.72% (inactive).

For `O=S(=O)(NCC1CN(S(=O)(=O)c2ccc3c(c2)OCCO3)C1)c1c(F)cccc1F`, the activation is 2.95% (inactive). As to `COc1ccc(-c2cc(=O)oc3cc(OC(C)C(=O)Nc4ccc(CN5CCOCC5)cc4)ccc23)cc1` (configuration not stated), the activation is 28.5% (active). In the case of `COc1ccc2sc(-c3ccc(N(C)C)cc3)c(-c3ccc4cc[nH]c4c3)c2c1`, the activation was -4.04% (inactive). With `CC1(C)Oc2ccc(C(=O)N3CCOCC3)cc2N(CC(=O)Nc2ccccc2)C1=O` the figure was -4.29% (inactive); with `O=C(Nc1ccccc1)C1CC(=O)n2c(nc3ccccc32)N1` (configuration not stated), 12% (inactive). Under `COc1ccc(Cn2c(O)c(/C=C3/C=CC=N3)c(=O)[nH]c2=O)cc1` stands 25.7% (active).
